Source: PubChem (National Center for Advancing Translational Sciences (NCATS))
D2 PAM-1: positive allosteric modulators of human D2 dopamine receptor | P14416 | potentiation, % at 10 µM | 340,000 tested, 0.34% active | HEK293 T-REx D2, calcium flux, EC20 dopamine potentiation;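 active = potentiation over 3 SD above the plate norm, cut at about 30% in these data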; note: 0% is about no effect
Target sequence (P14416 whole entry, looked up): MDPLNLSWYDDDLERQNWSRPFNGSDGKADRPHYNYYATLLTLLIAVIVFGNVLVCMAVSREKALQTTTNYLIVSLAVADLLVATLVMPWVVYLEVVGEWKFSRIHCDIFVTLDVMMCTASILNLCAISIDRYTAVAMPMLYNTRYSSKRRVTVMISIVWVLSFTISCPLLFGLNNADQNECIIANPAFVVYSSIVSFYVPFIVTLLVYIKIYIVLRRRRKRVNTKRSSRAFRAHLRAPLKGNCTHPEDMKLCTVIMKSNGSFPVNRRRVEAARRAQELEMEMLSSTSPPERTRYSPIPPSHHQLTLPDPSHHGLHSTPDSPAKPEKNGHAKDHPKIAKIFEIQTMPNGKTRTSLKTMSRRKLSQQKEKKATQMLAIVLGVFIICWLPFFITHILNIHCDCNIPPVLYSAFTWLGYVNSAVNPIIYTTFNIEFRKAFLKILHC
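Using a no-wash calcium dye in inducible, force-coupled HEK293 Trex cells expressing D2, we tracked fluorescence each second for 180 s after compound, then for 180 s after EC20 dopamine to detect augmented signalling.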
D2 ag-1: activates the human D2 dopamine receptor; P14416; HEK293 T-REx D2 cells, calcium flux agonist mode; activation, % at 2 µM; 340,000 tested, 0.53% active; AID 485358;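 active = activation over 3 SD above normal in the single-dose calcium agonist read, cut at about 30% in these data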; note: 0% is about no effect
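Tetracycline-induced HEK293 Trex cells with D2 receptor force-coupled to calcium signaling, plated overnight at 30 C and loaded with no-wash calcium dye. Calcium flux read kinetically for 180 s after compound addition; responses flag agonists.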
D2 antagonist: antagonists of human D2 dopamine receptor | HEK293 TREx D2 cells, calcium flux, dopamine EC80 | inhibition, % at 10 µM | 340,000 tested, 2% active; in the data active = inhibition above about 30%; inactive = below that, where a call was filed; note: 0% is about no effect
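Antagonism is scored as inhibition of an EC80 dopamine-evoked calcium signal in a force-coupled, tetracycline-inducible HEK293 T-REx D2 line, with compound present 180 s before agonist.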
D2 PAM-2: human D2 receptor positive allosteric modulation. 360,000 tested, 0.23% active. potentiation, % (no concentration beside the values). AID 624464. DiscoveRx D2 beta-arrestin cells, luminescence, 90 min; 100% = 57 uM dopamine signal. P14416; in the data active = potentiation above about 50%; inconclusive = mostly about 30% to 49%
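PathHunter beta-arrestin assay in DiscoveRx D2 cells. Compounds were added with an EC20 of dopamine (50 nM final) for 90 min at 37 deg C. Luminescence was read 1 h after detection reagent, with 57 uM dopamine as the EC100 control.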
D2 ag-2: human D2 receptor agonism in beta-arrestin assay; AID 624465; DiscoveRx PathHunter D2 beta-arrestin, luminescence, 90 min; 100% = 57 uM dopamine signal; 360,000 tested, 0.084% active; P14416; activation, % (test concentration not listed); in the data active = activation above about 40%; inconclusive = between about 15% and that limit
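DiscoveRx PathHunter D2 beta-arrestin cells (2,100/well) attached overnight, then compound-stimulated 90 min at 37 C in HBSS/10 mM HEPES/0.1% Tween-20 buffer; beta-galactosidase complementation read by luminescence after 1 h at ambient temperature. Dopamine 57 uM final (EC100) as control.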
Starred values were filed as active, the others as inactive; ? = inconclusive; . = not tested or not shown; ! = repeats disagree. Only some compounds are listed: those with a hit (about 2.4% of all), similar ones and a draw of the others.

SMILES	D2 PAM-1	D2 ag-1	D2 antagonist	D2 PAM-2	D2 ag-2
CCCCOc1ccccc1N1CCN(CCCN2C(=O)C3CCCN3C2=O)CC1 (stereo not drawn)	-23.7	0.8	76.2*	3.7	-2.5
COc1ccc(NS(=O)(=O)c2cccc(NC(=O)NC3CCCCC3)c2)cc1	-7.9	0.3	-9.7	-10.6	-3.4
Cc1onc(-c2ccccc2)c1C(=O)NNC(=S)NC(=O)c1ccc(Cl)cc1Cl	-4.0	31.8*	30.3*	-13.0	-2.6
CC(=O)Nc1nonc1-c1nnc(SCC(=O)Nc2ccc(C)c(Cl)c2)n1C	1.1	0.6	.	.	.
O=C(NCCC(=O)N(Cc1ccco1)Cc1cccs1)c1ccc(Br)cc1	-18.0	-2.8	41.3*	-4.6	-3.1
CSc1ccc(/C=N/n2c(C)nnc2C)cc1	1.5	2.4	35.3*	0.3	-1.8
CCOC(=O)c1cccc(NC(=O)CNS(=O)(=O)c2cccs2)c1	44.4*	0.1	9.7	-4.3	-2.8
CCc1ccc(C(=O)c2cn(CC(=O)Nc3ccc(F)cc3)c3cc4c(cc3c2=O)OCO4)cc1	11.5	-0.8	.	.	.
Cc1ccccc1OCCCCCNCCO	-6.8	0.0	-1.5	-8.9	0.0
COc1cc(O)c(C(CCN2CCN(c3ccccc3)CC2)c2cc(OC)c(OC)c(OC)c2)c(OC)c1 (stereo not drawn)	-22.7	1.1	67.1*	-24.0	-2.0
CCOC(=O)C1=C(C)n2c(s/c(=C3\C(=O)Nc4ccccc43)c2=O)=NC1c1ccc(OC)cc1 (stereo not drawn)	7.8	-0.2	39.7*	-37.0	-3.0
COc1ccccc1NS(=O)(=O)c1ccc(C)c(C(=O)NCc2cccnc2)c1	4.5	0.4	9.1	-0.6	-2.2
O=C(COc1cc2oc(=O)c3c(c2cc1Cl)CCC3)NCCCN1CCCC1=O	0.0	1.2	11.3	-18.2	-1.7
O=C(NNC(=O)c1ccc([N+](=O)[O-])cc1)c1ccc(NS(=O)(=O)c2cccs2)cc1	.	.	.	-14.0	-5.9
C=CCOc1ccccc1/C=N/NC(=O)Cc1ccc(C)cc1	-12.4	0.1	14.4	-56.3	1.4
CC(C)c1onc(C(=O)Nc2cccc(O)c2)c1[N+](=O)[O-]	-9.0	0.2	6.9	6.0	9.3
CCN(CC)c1ccc(/C=C/C(=O)c2ccc(Br)cc2)cc1	-21.3	93.7*	71.0*	14.8	-1.6
COc1ccc(OCC(O)CN2C(=O)NC(C)(C)C2=O)cc1 (stereo not drawn)	-7.9	-0.3	31.1*	-2.6	-1.1
Cc1ccc(O)c(NC(=O)c2nc3nc(C)cc(C(F)F)n3n2)c1	-16.4	0.5	.	.	.
Oc1ccc(Br)cc1C1Nc2ccccc2S1 (stereo not drawn)	3.3	1.0	16.4	-2.5	-2.1
CCc1[nH]nc(C(=O)N2CCCC(Nc3cccc(F)c3)C2)c1C (stereo not drawn)	10.7	0.1	-15.1	75.3*	3.3
C(=N\N1CCOCC1)/c1nc(-c2ccccc2)n2ccccc12	0.7	1.0	43.4*	-2.0	2.2
O=C(Cc1ccccc1)N[C@@H](Cc1ccc(O)cc1)C(=O)O	3.1	-0.1	36.0*	.	.
Cc1cccc(/C=N\NC(=O)c2ccc(Cl)cc2)c1O	-31.4	-1.4	30.2*	-14.5	-0.3
N#CCO/N=C/C(=O)Nc1ccc(F)cc1F	5.8	-0.8	53.2*	-2.6	-3.6
SMILES	D2 PAM-1	D2 ag-1	D2 antagonist	D2 PAM-2	D2 ag-2
CN(C)S(=O)(=O)c1ccc(NC(=O)C2CC(=O)N(Cc3ccccc3)C2)cc1 (stereo not drawn)	31.1*	0.1	-10.0	-5.7	-1.5
Cc1ccc(-n2nc3c(N4CCC(C(=O)NCCc5cccs5)CC4)nnc(C)c3c2C)cc1	-2.0	-0.6	-11.2	-32.4	-5.3
N=c1sccn1CC(=O)NCCc1ccc(Cl)cc1Cl	-8.8	-0.3	39.0*	-23.9	-3.4
COc1ccc(CNc2nc(=S)[nH]c3cc(OC)c(OC)cc23)cc1	-9.9	0.3	34.0*	-10.4	1.2
O/C(=C\c1nc2ccccc2[nH]1)c1cccs1	-5.1	0.5	10.3	-1.8	-6.7
CCCCCn1c(=O)c(C(=O)c2ccccc2)nc2ccccc21	15.7	-0.1	1.2	2.5	0.1
COc1ccc(/C=N/Nc2nnc(-c3ncc[nH]3)c3ccccc23)cc1	-19.6	0.1	47.4*	-9.4	-0.1
Cc1ccc(C(c2sc3nc(C)nn3c2O)N2CCN(C(=O)c3ccco3)CC2)cc1 (stereo not drawn)	3.0	-0.3	2.0	0.4	0.2
COc1ccc(OCCNC(=O)c2ccc3nc(C)c(N(C)Cc4ccc(NC(C)=O)cc4)n3c2)cc1	.	.	.	2.1	2.7
CC(NC(=O)COC(=O)CSCc1ccccc1)c1ccccc1 (stereo not drawn)	2.8	-1.2	1.5	-34.7	0.1
Cn1c(=O)cc(OCCCC(=O)NCCN2CCN(c3ccccc3F)CC2)c2ccccc21	-24.9	32.5*	35.6*	-9.1	-2.4
Cc1cccc(C(=O)N2CCCC(N3CCN(c4cccc(Cl)c4)CC3)C2)n1 (stereo not drawn)	2.7	-0.2	4.3	-20.5	1.1
CC1CCc2nn(CC(=O)Nc3cccc(C(F)(F)F)c3)c(=O)cc2C1 (stereo not drawn)	12.0	0.4	.	.	.
CCCC(=O)N1CCN(c2ccc(NC(=S)NC(=O)CC)cc2)CC1	-2.6	-0.2	14.3	-15.6	1.9
CC(=O)Nc1sc(NC(=O)c2ccccc2)nc1-c1cccs1	-6.7	-0.4	-14.4	-1.4	3.6
Cc1nc(NS(=O)(=O)c2ccccc2)sc1NC(=O)Nc1ccccc1	-10.5	-1.0	55.3*	0.6	?
O=C(/C=C/c1cccc(C(F)(F)F)c1)Nc1cccc(C(F)(F)F)c1	-10.1	1.1	18.8	-1.2	4.2
COc1ccccc1CNC(=O)C1=C(C)C(=O)OC12CCC(C)CC2 (stereo not drawn)	-0.4	-0.2	47.4*	-1.2	-3.4
COc1cccc(NS(=O)(=O)c2ccc3c(c2)n(C)c(=O)n3C)c1	2.9	0.0	.	.	.
CC(C)(C)CC(=O)Nc1ccc(S(=O)(=O)N2CCCC2)cc1	43.5*	-1.0	-3.2	-1.5	0.2
O=C(Cc1cccs1)NCCCc1ccccc1	-12.0	-0.5	69.4*	13.1	3.1
COc1ccc(S(=O)(=O)N2CCC(N3CCN(Cc4ccc(F)cc4)C(=O)C3=O)CC2)cc1	3.9	.	.	.	.
Cc1sc(N/N=C/c2cccs2)nc1-c1ccccc1	-9.3	0.4	-15.5	66.4*	?
COc1ccccc1N1CCN(C/C(C)=C/c2ccccc2)CC1	-23.0	0.1	74.1*	-17.7	-1.6
COc1ccc(CC(=O)N/N=C/c2ccc(-c3ccc(F)cc3)o2)cc1OC	-16.7	39.7*	3.6	-8.3	1.2
CC(NC(=O)Cn1ncc2c3ccccc3n(Cc3ccc(F)cc3)c2c1=O)c1ccccc1 (stereo not drawn)	0.5	-0.3	.	.	.
CCCc1ccc(OC(=O)c2sc3ncn(Cc4cccc(F)c4)c(=O)c3c2C)cc1	-8.6	0.4	.	.	.
CC1(C(=O)Nc2ccc(F)c(Cl)c2)Cc2c(-c3ccc(C(N)=O)cc3)ccnc2O1 (stereo not drawn)	.	.	.	5.3	11.6
Cc1c(C)n(C(=O)CN2CCC(C(N)=O)CC2)c2ccccc12	-5.7	0.3	36.3*	-7.6	-1.7
